The supplement of paper PMC12582362
Where a name gives a salt, the structure may show the parent alone. Hit rate of the full screen: of about 1,500 compounds, about 30 (2%) showed activity. Many of the other results were omitted from the sample, so actives are more common in it than they were. Values without a mark were called inactive.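 How the source made its calls: active = robust z-score below -2; a few such results were not called.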

tested on: optoTopBP1 Flp-In 293 T-REx (HEK293) cells; assay: light-induced TopBP1 condensate (nuclear foci) count, plate-normalised robust z-score vs non-control wells; higher = more TopBP1 condensates (negative = condensation inhibitor), active = hit call of the paper; details: 10 µM; incubation time 2 h

SMILES	light-induced TopBP1 condensate (z-score)
CCc1oc2ccccc2c1C(=O)c1ccc(O)cc1 [Benzarone]	1.57
O=C(O)CCNC(=O)c1ccccc1 [Betamipron]	-0.17
NC[C@H]1O[C@H](O[C@H]2[C@H](O)[C@@H](O[C@H]3O[C@H](CO)[C@@H](O)[C@H](N)[C@H]3O)[C@H](N)C[C@@H]2N)[C@H](N)C[C@@H]1O [Tobramycin]	-0.114
OCC(CO)N[C@H]1C[C@](O)(CO)[C@@H](O)[C@H](O)[C@H]1O [Voglibose]	1.28
CO/N=C(\C(=O)N[C@@H]1C(=O)N2C(C(=O)[O-])=C(C[n+]3ccn4ncccc43)CS[C@H]12)c1nsc(N)n1 [Cefozopran hydrochloride]	0.96
COc1c(O[C@@H]2O[C@H](CO)[C@@H](O)[C@H](O)[C@H]2O)cc2c(c1OC)-c1ccc(SC)c(=O)cc1[C@@H](NC(C)=O)CC2 [Thiocolchicoside]	-0.423
COC(=O)Nc1nc2cc(C(=O)c3ccccc3)ccc2[nH]1 [Mebendazole]	-1.07
CCN(CC)C(=O)Nc1ccc(OCC(O)CNC(C)(C)C)c(C(C)=O)c1 (stereo not drawn) [Celiprolol hydrochloride]	-0.488
Cc1cc(/C=C/c2ccc3cc(N(C)C)ccc3[n+]2C)c(C)n1-c1ccccc1 [Pyrvinium pamoate]	-4.74 (active)
Cc1onc(-c2ccccc2)c1-c1ccc(S(N)(=O)=O)cc1 [Valdecoxib]	-1.03
Nc1c2ccccc2nc2ccccc12 [Aminacrine]	-2.02
CCOC(=O)C1=C(COCCN)NC(C)=C(C(=O)OC)C1c1ccccc1Cl (stereo unspecified) [Amlodipine]	-1.57
CC(C)(C)NCC(O)CSc1nc(-c2ccc(C(N)=O)s2)cs1 (stereo unspecified) [Arotinolol hydrochloride]	-0.455
CC1(C)O[C@@H]2C[C@H]3[C@@H]4CCC5=CC(=O)C=C[C@]5(C)[C@H]4[C@@H](O)C[C@]3(C)[C@]2(C(=O)CO)O1 [Desonide]	-0.951
CN(C)c1cc(NC(=O)CNC(C)(C)C)c(O)c2c1C[C@H]1C[C@H]3[C@H](N(C)C)C(O)=C(C(N)=O)C(=O)[C@@]3(O)C(O)=C1C2=O [Tigecycline]	0.904
CCCC(=O)N1CCCN(c2nc(N)c3cc(OC)c(OC)cc3n2)CC1 [Bunazosin hydrochloride]	0.537
